Compound activity: PubChem, National Center for Advancing Translational Sciences (NCATS)
AMA1 RON2 block: inhibitors of Plasmodium falciparum AMA1-RON2 interaction | Potency, µM (doses to about 58.2 µM), without a hit: top-dose activity change, negative = inhibition, usual class: inhibitors | hit rate 0.2% among 360,000 | AlphaScreen AMA1-biotinylated RON2 peptide binding;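 also: 0% = vehicle wells and -100% = peptide control; nearly all actives have a fitted effect of over 45% in size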
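AMA1 (3D7) with his tag at 25 nM final met compounds first, then biotinylated RON2 peptide at 25 nM; detection used donor plus acceptor beads, 10 µg/mL apiece, read by AlphaScreen after 30 min at room temperature.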
Pf growth 96h: P. falciparum growth inhibition at 96 hours | P. falciparum luciferase reporter growth, 96 h | Potency, µM (highest dose often 28.7 µM), without a hit: at the top dose activity change, negative = inhibition, actives largely listed as inhibitors | hit rate 6.9% among 320,000 | AID 504834; also: % is scaled to controls: 0 for no effect and ±100 for the full control effect
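Luminescence readout: decreased luciferase signal marks inhibited growth of reporter-expressing P. falciparum in infected red cells (2% hematocrit, 0.05% parasitemia final), exposed to compound two generations (96 h, 37 C, 5% CO2).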
Sm TGR inh: S. mansoni TGR enzyme inhibition. Q962Y6. purified TGR, DTNB reduction, TNB absorbance 405 nm. Potency, µM (top dose mostly 114 µM), inactives show at the highest dose activity change, negative = inhibition, most hits filed as inhibitors. hit rate 3% among 360,000. AID 485364; also: % is scaled to controls: 0 for no effect and ±100 for the full control effect; nearly all actives have a fitted effect of over 60% in size
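TGR 20 nM + NADPH 100 uM (dispensed conc.), cpd preinc 15 min RT; start with NADPH (500 uM addition) then DTNB (15 mM addition). Kinetic TNB absorbance, 405 nm filter. Four-parameter Hill fit across titration.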
NS1 function inh: inhibitors of influenza NS1 protein function; hit rate 0.4% among 270,000; AID 2326; Potency, µM (series often up to 46.1 µM), for inactives: top-dose activity, positive = more growth; calls by dose curve; also: actives are rising curves; nearly all actives have a fitted effect of over 50% in size
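A cell-based growth assay was used: compounds that relieve NS1-induced slow growth of budding yeast raise OD600. Assay medium was yeast nitrogen base with ammonium sulphate and -URA supplement, pH 6.0, with 2% galactose.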
Pf growth 48h: P. falciparum growth inhibition at 48 hours (one generation); Potency, µM (titrated, usually from 28.7 µM), without a hit: top-dose activity change, negative = inhibition, usual class: inhibitors; P. falciparum luciferase growth in erythrocytes, 48 h; hit rate 5.9% among 310,000; AID 504832; also: % is scaled to controls: 0 for no effect and ±100 for the full control effect
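Compounds are pin-transferred into medium, infected erythrocytes (2% hematocrit, 0.1% parasitemia final) are added, and plates sit one parasite generation at 37 C in 5% CO2. Detection reagent is then added and luminescence measured.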
An asterisk follows results filed as active; ? = inconclusive; . = not tested or not shown; [ ] = remark or other dose. Shown are actives, neighbours in structure and some others; about 11% of the full set was active somewhere. Unless noted, calls follow the shape of the dose curve; as a rule, active = well fitted curve in the direction sought with a large enough effect; inconclusive = small, poorly fitted or top-dose-only effect, or another doubt; inactive = no such curve, though single readings can be large; an effect the other way counts as inactive or inconclusive. Potency is read from the fitted curve at half-maximal effect.

SMILES	AMA1 RON2 block	Pf growth 96h	Sm TGR inh	NS1 function inh	Pf growth 48h
Cc1cc(CC(=O)O)c(C)n1-c1ccc(Cl)cc1	.	10.7µM*	.	.	?
COc1cc2c(cc1N)-c1ccc(N)cc1C2	3.98µM*	.	.	.	.
O=C1NCCn2ccc(=O)cc21	-5.8%	33.0%	-0.1%	0.2%	15.2%
CC(C)OCCCN1C=C2C(=O)C(C)(OC(=O)CCc3ccccc3)C(=O)C=C2C=C1c1ccc(C#N)cc1 (centres undefined)	-5.9%	?	-16.4%	5.0%	10.4µM*
C#CCOn1c(-n2nc(C)cc2C)nc2ccccc2c1=O	14.9%	?	-15.0%	2.0%	2.5%
COc1ccccc1-c1nc2c(c(SCC(=O)Nc3ccc(C)c(C)c3)n1)Cc1c(CO)cnc(C)c1O2	.	.	-0.3%	.	.
CCCCN1C(=O)C(CC(=O)NCC2CCCCC2)CC(C(=O)N(C(C)C)C(C)C)=C1C (centres undefined)	-7.8%	.	.	.	.
COc1ccc(CC(=O)N2CCc3ccccc3C2)cc1	14.1%	8.28µM*	-8.1%	-8.3%	11.7%
CCOC(=O)c1sc(-c2ccc(F)cc2)cc1NC(=O)Nc1ccccc1OC	-2.4%	8.28µM*	3.8%	2.2%	?
O=C(NCCS(=O)(=O)N1CCN(c2ccc(F)cc2)CC1)C(c1ccccc1)c1ccccc1	.	.	-11.7%	.	.
CCN1C(=O)[C@H]2[C@@H](c3ccc(-c4ccc(F)cc4)cc3)N[C@@](CC(C)C)(C(=O)OC)[C@H]2C1=O	31.1%	5.22µM*	-13.3%	.	10.4µM*
Cc1ccc(S(=O)(=O)NCCCCCC(=O)Nc2cccc(C)c2)cc1	7.6%[2.32 µM]	11.7µM*	0.1%	-36.1%	-10.2%
N#CC1=C2SCN(c3ccccc3)CN2C(=O)CC1c1c(Cl)cccc1Cl (centres undefined)	8.2%	0.9%	0.0%	11.2µM*	.
O=C(Cn1cc(C(=O)COc2ccccc2)c2ccccc21)NCc1ccco1	-1.9%	160.9%	39.8µM*	?	-14.3%
CC1CCN(c2ccc3nnc(CCC(=O)Nc4ccc(F)cc4)n3n2)CC1	-7.1%	?	7.5%	-12.6%	?
Cc1cc(NC(=O)c2ccccc2F)ccc1-c1nc2ccccc2s1	.	.	8.1%	.	.
CCOC(=O)N1CCc2c(sc3c2c(=O)n(-c2ccc(CC)cc2)c(=O)n3CC(=O)NCC2CCCO2)C1 (centres undefined)	3.1%	?	3.4%	22.5%	5.22µM*
COC(=O)CCC(=O)OC1(C)C(=O)C2=CN(C(CO)CO)C(c3ccc(OC)cc3)=CC2=C(Br)C1=O (centres undefined)	.	?	?	-1.8%	?
Cc1ccc2c(c1)c(=O)c1c3n2CCN(CC#N)C3CC1 (centres undefined)	-9.8%	30.5%	-12.2%	3.8%	0.6%
O=C(c1ccc2c(c1)OCO2)N1CCN(CCN2C(=O)c3cccc4cccc(c34)C2=O)CC1	14.3%	.	.	.	.
Nc1cccc(Oc2cnccn2)c1	12.7%	-0.1%	31.5%	5.0%	.
COc1cc(C(=O)NCC(c2ccc(F)cc2)N2CCOCC2)ccc1OCc1ccccc1Cl (centres undefined)	-3.0%	9.28µM*	-0.9%	.	5.22µM*
Cc1ccc(/C=N/c2sc3c(c2C(N)=O)CCCC3)o1	-11.1%	?	22.4µM*	.	278.2%
CCOc1ccc(-c2nnc(SCC(=O)NC3CCCC3)nc2-c2ccc(OCC)c(OC)c2)cc1OC	.	.	-6.1%	.	.
Cc1ccc2c(CC(=O)N3CCc4ccccc43)coc2c1	4.6%	-11.0%	-12.5%	-1.8%	81.3%
CCCOC(=O)CSc1nc(N2CCOCC2)c2c(c1C#N)CC(C)(C)OC2	3.5%	1.85µM*	11.8%	1.1%	?
COc1cccc2c1cc1c(=O)n(CC(=O)NCCCN3CCN(C)CC3)nc(C)n12	0.1%	22.5%	-19.9%	-8.8%	-10.0%
COc1cccc2c1Oc1nc(-c3ccccc3)nc(SCC(=O)N3CCCCC3)c1C2	.	.	-5.5%	.	.
COc1cc(-c2noc(CCC(N)=O)n2)cc(OC)c1OC	.	9.28µM*	9.3%	-2.0%	-5.0%
